Test results reported in PubChem BioAssay (NCI).
About 79,000 compounds went through this panel and 15% of them were active in at least one assay; those are over-represented in the sample as a whole. Rule as the data show it: active = growth inhibition above about 70%; inactive = the rest.

What was measured:
[1] = NCI Yeast Anticancer Drug Screen. Data for the rad50 strain (AID 155);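 also: 0% = growth of vehicle-only cultures of the same strain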; settings: S. cerevisiae rad50 strain growth inhibition; at 50.0 µM; hits give high values
Method in brief: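 A DNA repair-deficient yeast mutant serves as the test organism; compound-induced growth inhibition is calculated against vehicle-treated cells.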

[2] = NCI Yeast Anticancer Drug Screen. Data for the mec2-1 strain (AID 157); settings: S. cerevisiae mec2-1 strain, at 50.0 µM, hits give high values
Method in brief: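 Test agents were screened against the mec2-1 yeast strain, with defined DNA repair or cell cycle alteration. Growth was scored as inhibition against vehicle-only controls.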

[3] = NCI Yeast Anticancer Drug Screen. Data for the sgs1 mgt1 strain (AID 161);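 also: 0% = growth of cultures given vehicle only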; settings: S. cerevisiae sgs1 mgt1 strain, at 50.0 µM, hits give high values
Method in brief: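 Read-out: growth inhibition vs vehicle controls. Cells: mutant yeast strain deficient in DNA damage repair.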

[4] = NCI Yeast Anticancer Drug Screen. Data for the cln2 rad14 strain (AID 165);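 also: 0% = growth equal to vehicle treated cultures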; settings: S. cerevisiae cln2 rad14 strain, at 50.0 µM, hits give high values
Method in brief: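 Growth of compound-exposed yeast (cln2 rad14 genotype) measured and expressed as inhibition relative to vehicle.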

[5] = NCI Yeast Anticancer Drug Screen. Data for the bub3 strain (AID 167); settings: S. cerevisiae bub3 mutant strain, at 50.0 µM, hits give high values
Method in brief: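 Inhibition values come from growth of compound-treated mutant yeast normalised to vehicle-treated controls.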

[6] = NCI Yeast Anticancer Drug Screen. Data for the mlh1 rad18 strain (AID 175); settings: S. cerevisiae mlh1 rad18 strain growth inhibition; at 50.0 µM; hits give high values
Method in brief: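 In this whole-cell yeast screen, a strain with altered DNA damage repair is challenged with compound, and its growth is measured against matched vehicle-treated controls.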

Measured: growth inhibition

CC/C(=N\N=C(/CC)c1cccs1)c1cccs1
inactive: [1] 25.5% | [2] -6.4% | [3] -10.7% | [4] 3.35% | [5] 13.1% | [6] -3.75%

CC(=O)ON1CCC=NC1
inactive: [1] 19.7% | [2] 10.3% | [3] -20.4% | [4] 8.05% | [5] 3.95% | [6] -6.75%

O=C(Nc1ccc(Cl)cc1)Nc1nnc(-c2ccc(F)cc2)o1
inactive: [1] 5.5% | [2] 9.25% | [3] 7.75% | [4] -70.3% | [5] -25% | [6] 17.4%

Cc1ccc(NC(=O)CN2CCCCC2)cc1
inactive: [1] -16.9% | [2] -7.65% | [3] -7% | [4] 3.9% | [5] -0.9% | [6] -21.9%

O=C1c2c(ccc3c2CCC3)CC12Cc1cc3c(cc1C2)CCC3
inactive: [1] -33.8% | [2] -32.5% | [3] -22.9% | [4] 10.9% | [5] -0.5% | [6] -15.2%

Nc1ccccc1/C=C(\C(=O)O)c1ccccc1
inactive: [1] -19.9% | [2] -4.45% | [3] 14.8% | [4] 12.4% | [5] -0.6% | [6] 11.4%

N#Cc1cc(-c2ccccc2)c[nH]c1=O
inactive: [1] -8.55% | [2] -1.45% | [3] -4.6% | [4] -36.9% | [5] -1.25% | [6] -1.55%

C=CC12CCCCC1C(NC)Cc1ccc(OC)c(O)c12 (stereo not given)
inactive: [1] 4.25% | [2] -1.65% | [3] 6.9% | [4] 1.8% | [5] 4.9% | [6] -6.9%

COc1cc(Br)c(C=Nc2cccc3cc(OC)c(OC)cc23)cc1OC
inactive: [1] -0.9% | [2] -14.3% | [3] -9.9% | [4] 20.4% | [5] -27.1% | [6] -15.9%

CCOC(=O)COc1ccc(Cl)cc1C
inactive: [1] 11.7% | [2] -4.7% | [3] -2.4% | [4] 4.45% | [5] 6.8% | [6] -17.2%

CCCCCCCCCCCCNC
inactive: [1] 38.2% | [2] 30.4% | [3] 61.9% | [4] 30.6% | [5] 62.6% | [6] 44.9%

Cc1ccc(S(=O)(=O)CCS(C)(=O)=O)cc1
inactive: [1] -0.5% | [2] 2.2% | [3] 13.2% | [4] 21.8% | [5] -13.7% | [6] -11.2%

CC(O)C1NC(=S)N(c2ccccc2)C1=O (stereo not given)
inactive: [1] 17.4% | [2] 21% | [3] 20.8% | [4] -20.2% | [5] -14.4% | [6] 46%

Nc1[nH]c(=S)[nH]c(=O)c1N=Nc1c(Br)cc(S(N)(=O)=O)cc1Br
inactive: [1] 4.65% | [2] -15.9% | [3] -24.1% | [4] -24.9% | [5] 9.2% | [6] 0.25%

OCC1C2C=CC(O2)[C@H]1CO (stereo not given in full)
inactive: [1] 1.65% | [2] -3.75% | [3] -11.8% | [4] -27.9% | [5] -24.9% | [6] -6.95%

CC1(C)Cc2cccc(OC(=O)NO)c2O1
inactive: [1] -0.65% | [2] 24.4% | [3] 0.45% | [4] -37.8% | [5] -3.1% | [6] 9%

O=S(=O)(O)c1cccc2ccc(O)cc12
inactive: [1] -4.05% | [2] -4.1% | [3] -2.05% | [4] -36.8% | [5] -11.1% | [6] 43.6%

CNC(=O)OCc1c(COC(=O)NC)c(C)n(-c2ccc3c(c2)OCO3)c1C
inactive: [1] -3.2% | [2] -6.95% | [3] 19.2% | [4] -0.45% | [5] 1.35% | [6] -40.3%

COC1OC(C(C)O)C(O)C(O)C1O (stereo not given)
inactive: [1] 23.6% | [2] 19% | [3] 10.2% | [4] 14.9% | [5] 4.65% | [6] 1.5%

N#Cc1nnc2cc(-c3ccccc3)nn2c1-c1ccco1
inactive: [1] 27.9% | [2] 11.2% | [3] 16.3% | [4] 35.5% | [5] 28.1% | [6] 31.4%
